# Test results taken from the supplement of paper PMC8728848.
# The full list was thinned out, with the strongest signals kept by preference.
# Key:
# Experiment in all cases: glycan array binding signal (z-score within array); higher = stronger binding
# Details in all cases: glycan notation: IUPAC condensed, linker removed
# Fuc(a1-2)Gal = target: Fuc(a1-2)Gal
# In short: (§1)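 Negative Z-scores can be read as non-binding. The Z-score is calculated within each array and then averaged across arrays of one protein sequence at different concentrations or buffers and across linkers. Arrays, 3228 in all, were curated from the Consortium for Functional Glycomics database and kept only where the protein sequence was available.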
# [1] = target: Fuc(a1-2)Gal(b1-4)GlcNAc(b1-3)GalNAc
# In short: as §1
# [2] = target: Fuc(a1-2)Gal(b1-4)[Fuc(a1-3)]GlcNAc
# In short: as §1
# [3] = target: Fuc(a1-2)[Gal(a1-3)]Gal(b1-3)GlcNAc(b1-6)GalNAc
# In short: as §1
# [4] = target: Fuc(a1-2)[GalNAc(a1-3)]Gal(b1-3)GlcNAc(b1-2)Man(a1-3)[Fuc(a1-2)[GalNAc(a1-3)]Gal(b1-3)GlcNAc(b1-2)Man(a1-6)]Man(b1-4)GlcNAc(b1-4)GlcNAc
# In short: as §1
# [5] = target: Fuc(a1-2)[GalNAc(a1-3)]Gal(b1-4)GlcNAc(b1-2)Man(a1-3)[Fuc(a1-2)[GalNAc(a1-3)]Gal(b1-4)GlcNAc(b1-2)Man(a1-6)]Man(b1-4)GlcNAc(b1-4)GlcNAc
# In short: as §1
# [6] = target: Fuc(a1-2)[GalNAc(a1-3)]Gal(b1-4)GlcNAc(b1-3)Gal(b1-4)GlcNAc(b1-3)Gal(b1-4)GlcNAc
# In short: as §1
# [7] = target: Fuc(a1-2)[GalNAc(a1-3)]Gal(b1-4)[Fuc(a1-3)]GlcNAc
# In short: as §1
# Fuc(a1-3)GlcNAc = target: Fuc(a1-3)GlcNAc
# In short: as §1
# [8] = target: Fuc(a1-3)[Gal(b1-4)]GlcNAc(b1-3)GalNAc
# In short: as §1
# [9] = target: Fuc(a1-3)[Gal3S(b1-4)]GlcNAc
# In short: as §1
# [10] = target: Fuc(a1-3)[GalNAc(b1-4)]GlcNAc
# In short: as §1
# [11] = target: Gal(a1-3)Gal(b1-3)GlcNAc(b1-3)GalNAc
# In short: as §1
# [12] = target: Gal(a1-3)[Gal(a1-4)]Gal(b1-4)GlcNAc
# In short: as §1
# Gal(b1-3)Gal = target: Gal(b1-3)Gal
# In short: as §1
# Gal(b1-3)GlcNAc(b1-2)Man = target: Gal(b1-3)GlcNAc(b1-2)Man
# In short: as §1
# [13] = target: Gal(b1-3)GlcNAc(b1-2)Man(a1-3)[Gal(b1-3)GlcNAc(b1-2)Man(a1-6)]Man(b1-4)GlcNAc(b1-4)GlcNAc
# In short: as §1
# [14] = target: Gal(b1-3)GlcNAc(b1-3)Gal(b1-3)GlcNAc
# In short: as §1
# [15] = target: Gal(b1-3)[Fuc(a1-4)]GlcNAc(b1-3)Gal(b1-3)[Fuc(a1-4)]GlcNAc
# In short: as §1
# [16] = target: Gal(b1-4)GlcNAc(b1-2)Man(a1-3)[Gal(b1-4)GlcNAc(b1-2)Man(a1-6)]Man(b1-4)GlcNAc(b1-4)GlcNAc
# In short: as §1
# [17] = target: Gal(b1-4)GlcNAc(b1-2)[Gal(b1-4)GlcNAc(b1-6)]Man(a1-6)[Gal(b1-4)GlcNAc(b1-2)Man(a1-3)]Man(b1-4)GlcNAc(b1-4)[Fuc(a1-6)]GlcNAc
# In short: as §1
# [18] = target: Gal(b1-4)GlcNAc(b1-3)Gal(b1-4)GlcNAc
# In short: as §1
# [19] = target: Gal(b1-4)GlcNAc(b1-3)Gal(b1-4)GlcNAc(b1-3)Gal(b1-4)GlcNAc
# In short: as §1
# [20] = target: Gal(b1-4)GlcNAc(b1-3)Gal(b1-4)GlcNAc(b1-3)Gal(b1-4)GlcNAc(b1-2)[Gal(b1-4)GlcNAc(b1-3)Gal(b1-4)GlcNAc(b1-3)Gal(b1-4)GlcNAc(b1-6)]Man(a1-6)[Gal(b1-4)GlcNAc(b1-3)Gal(b1-4)GlcNAc(b1-3)Gal(b1-4)GlcNAc(b1-2)Man(a1-3)]Man(b1-4)GlcNAc(b1-4)[Fuc(a1-6)]GlcNAc
# In short: as §1
# [21] = target: Gal(b1-4)GlcNAc(b1-3)Gal(b1-4)GlcNAc(b1-3)Gal(b1-4)GlcNAc(b1-3)Gal(b1-4)GlcNAc(b1-3)Gal(b1-4)GlcNAc(b1-2)Man(a1-3)[Gal(b1-4)GlcNAc(b1-3)Gal(b1-4)GlcNAc(b1-3)Gal(b1-4)GlcNAc(b1-3)Gal(b1-4)GlcNAc(b1-3)Gal(b1-4)GlcNAc(b1-2)Man(a1-6)]Man(b1-4)GlcNAc(b1-4)GlcNAc
# In short: as §1
# [22] = target: Gal(b1-4)GlcNAc(b1-3)[Gal(b1-4)GlcNAc(b1-6)]Gal(b1-4)GlcNAc
# In short: as §1
# Gal(b1-4)GlcNAc6P = target: Gal(b1-4)GlcNAc6P
# In short: as §1
# Gal(b1-6)Gal = target: Gal(b1-6)Gal
# In short: as §1
# Gal6S(b1-3)GlcNAc = target: Gal6S(b1-3)GlcNAc
# In short: as §1
# Gal6S(b1-3)GlcNAc6S = target: Gal6S(b1-3)GlcNAc6S
# In short: as §1
# Glc(a1-6)Glc(a1-6)Glc = target: Glc(a1-6)Glc(a1-6)Glc
# In short: as §1
# GlcA(b1-6)Gal = target: GlcA(b1-6)Gal
# In short: as §1
# [23] = target: GlcA3S(b1-3)Gal(b1-4)GlcNAc(b1-2)Man
# In short: as §1
# [24] = target: GlcNAc(b1-2)Man(a1-3)[GlcNAc(b1-2)Man(a1-6)]Man(b1-4)GlcNAc(b1-4)[Fuc(a1-6)]GlcNAc
# In short: as §1
# [25] = target: GlcNAc(b1-2)[GlcNAc(b1-4)]Man(a1-3)[GlcNAc(b1-2)Man(a1-6)]Man(b1-4)GlcNAc(b1-4)GlcNAc
# In short: as §1
# [26] = target: GlcNAc(b1-3)[GlcNAc(b1-6)]Gal(b1-4)GlcNAc
# In short: as §1
# [27] = target: GlcNAc(b1-3)[GlcNAc(b1-6)]GalNAc
# In short: as §1
# GlcNAc(b1-6)GalNAc = target: GlcNAc(b1-6)GalNAc
# In short: as §1
# [28] = target: Neu5Ac(a2-3)Gal(b1-3)GalNAc(b1-3)Gal(a1-4)Gal(b1-4)Glc
# In short: as §1
# [29] = target: Neu5Ac(a2-3)Gal(b1-3)GlcNAc(b1-2)Man
# In short: as §1
# [30] = target: Neu5Ac(a2-3)Gal(b1-4)GlcNAc(b1-2)Man(a1-3)[Neu5Ac(a2-6)Gal(b1-4)GlcNAc(b1-2)Man(a1-6)]Man(b1-4)GlcNAc(b1-4)GlcNAc
# In short: as §1
# [31] = target: Neu5Ac(a2-3)Gal(b1-4)GlcNAc(b1-2)[Neu5Ac(a2-3)Gal(b1-4)GlcNAc(b1-4)]Man(a1-3)[GlcNAc(b1-4)][Neu5Ac(a2-3)Gal(b1-4)GlcNAc(b1-2)[Neu5Ac(a2-3)Gal(b1-4)GlcNAc(b1-6)]Man(a1-6)]Man(b1-4)GlcNAc(b1-4)GlcNAc
# In short: as §1
# [32] = target: Neu5Ac(a2-3)Gal(b1-4)GlcNAc(b1-2)[Neu5Ac(a2-3)Gal(b1-4)GlcNAc(b1-4)]Man(a1-3)[GlcNAc(b1-4)][Neu5Ac(a2-3)Gal(b1-4)GlcNAc(b1-4)Man(a1-6)]Man(b1-4)GlcNAc(b1-4)GlcNAc
# In short: as §1
# [33] = target: Neu5Ac(a2-3)Gal(b1-4)GlcNAc(b1-3)Gal(b1-4)[Fuc(a1-3)]GlcNAc
# In short: as §1
# [34] = target: Neu5Ac(a2-6)Gal(b1-4)GlcNAc(b1-3)Gal(b1-3)GlcNAc
# In short: as §1
# [35] = target: Neu5Ac(a2-6)Gal(b1-4)GlcNAc(b1-3)Gal(b1-4)GlcNAc(b1-2)Man(a1-3)[Neu5Ac(a2-6)Gal(b1-4)GlcNAc(b1-3)Gal(b1-4)GlcNAc(b1-2)Man(a1-6)]GalNAc
# In short: as §1
# [36] = target: Neu5Ac(a2-6)Gal(b1-4)GlcNAc(b1-3)Gal(b1-4)GlcNAc(b1-6)[Gal(b1-3)]GalNAc
# In short: as §1
# [37] = target: Neu5Ac(a2-6)Gal(b1-4)GlcNAc(b1-3)[Neu5Ac(a2-6)Gal(b1-4)GlcNAc(b1-6)]GalNAc
# In short: as §1
# [38] = target: Neu5Ac(a2-6)Gal(b1-4)GlcNAc(b1-6)[Gal(b1-3)]GalNAc
# In short: as §1
# [39] = target: Neu5Ac(a2-8)Neu5Ac(a2-3)[GalNAc(b1-4)]Gal(b1-4)Glc
# In short: as §1
# [40] = target: Neu5Ac(b2-6)Gal(b1-4)GlcNAc
# In short: as §1
binder,measurement,setting,value
Clec18A (Homo sapiens) (protein) PFHTCDLRIDGDCFMVSSEADTYYRARMKCQRKGGVLAQIKRQKVQDILAFYLGRLETTNEVIDSDFETRNFWIGLTYKTAKDSFRWATGEHQAFTSFAFGQPDNHGFGNCVELQASAAFNWNDQRCKTRNRYICQ,glycan array binding signal (z-score),Fuc(a1-2)Gal,-0.536
same,glycan array binding signal (z-score),[1],-0.366
same,glycan array binding signal (z-score),[2],-0.32
same,glycan array binding signal (z-score),[3],1.74
same,glycan array binding signal (z-score),[4],-0.538
same,glycan array binding signal (z-score),[5],4.62
same,glycan array binding signal (z-score),[6],-0.814
same,glycan array binding signal (z-score),[7],-0.083
same,glycan array binding signal (z-score),Fuc(a1-3)GlcNAc,-0.783
same,glycan array binding signal (z-score),[8],-0.458
same,glycan array binding signal (z-score),[9],0.178
same,glycan array binding signal (z-score),[10],0.38
same,glycan array binding signal (z-score),[11],-0.324
same,glycan array binding signal (z-score),[12],2.29
same,glycan array binding signal (z-score),Gal(b1-3)Gal,-0.801
same,glycan array binding signal (z-score),Gal(b1-3)GlcNAc(b1-2)Man,-0.886
same,glycan array binding signal (z-score),[13],0.56
same,glycan array binding signal (z-score),[14],4.51
same,glycan array binding signal (z-score),[15],0.734
same,glycan array binding signal (z-score),[16],1.15
same,glycan array binding signal (z-score),[17],3.1
same,glycan array binding signal (z-score),[18],3.23
same,glycan array binding signal (z-score),[19],0.45
same,glycan array binding signal (z-score),[20],3.83
same,glycan array binding signal (z-score),[21],0.263
same,glycan array binding signal (z-score),[22],0.596
same,glycan array binding signal (z-score),Gal(b1-4)GlcNAc6P,0.093
same,glycan array binding signal (z-score),Gal(b1-6)Gal,3
same,glycan array binding signal (z-score),Gal6S(b1-3)GlcNAc,3.79
same,glycan array binding signal (z-score),Gal6S(b1-3)GlcNAc6S,-0.347
same,glycan array binding signal (z-score),Glc(a1-6)Glc(a1-6)Glc,-0.771
same,glycan array binding signal (z-score),GlcA(b1-6)Gal,8.1
same,glycan array binding signal (z-score),[23],-0.619
same,glycan array binding signal (z-score),[24],-0.289
same,glycan array binding signal (z-score),[25],-0.935
same,glycan array binding signal (z-score),[26],-0.673
same,glycan array binding signal (z-score),[27],-0.327
same,glycan array binding signal (z-score),GlcNAc(b1-6)GalNAc,0.314
same,glycan array binding signal (z-score),[28],2.87
same,glycan array binding signal (z-score),[29],1.04
same,glycan array binding signal (z-score),[30],-0.398
same,glycan array binding signal (z-score),[31],-0.652
same,glycan array binding signal (z-score),[32],-0.566
same,glycan array binding signal (z-score),[33],-0.342
same,glycan array binding signal (z-score),[34],-0.391
same,glycan array binding signal (z-score),[35],-0.045
same,glycan array binding signal (z-score),[36],0.884
same,glycan array binding signal (z-score),[37],3.01
same,glycan array binding signal (z-score),[38],1.17
same,glycan array binding signal (z-score),[39],4.6
same,glycan array binding signal (z-score),[40],0.965
